Among the data in PubChem BioAssay (EPA / NIEHS) are outcome and AC50 values, retold here.

A short description of assay [1]: CPHEA_Stoker_NIS_Cytotoxicity: Cytotoxicity Assessment for CPHEA's Radioactive Iodide Uptake (RAIU) Assay for Sodium/Iodide Symporter (NIS) Inhibition, Stoker and Laws Labs (AID 2283897).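 For AC50: active means loss of ATP signal versus DMSO meaning cytotoxicity.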 In short, it runs like this:
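hNIS-HEK293T-EPA human kidney cells were exposed for 2 hours at room temperature to test chemicals (0.001–100uM, 0.5% final DMSO) in HEPES-buffered HBSS, pH 7.4. Viability was read as ATP content by luciferase bioluminescence, loss of signal versus DMSO.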

Assay [2] addresses PGR (gene 5241) (UniProt P06401). The assay is described as follows: TOX21_PR_BLA_Followup_Agonist_ratio: Tox21 HEK293 Progesterone Receptor (PR) Agonism Beta-lactamase Follow-Up Assay, Ratio (AID 2283933). In a few lines: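 Beta-lactamase reporter readout: ratio of cleaved (ch2) to uncleaved (ch1) substrate after 2 h room-temperature loading, following 16 h compound exposure at 37C. Cells were PR-UAS-bla HEK293T in 2% charcoal-stripped FBS medium. Viability was multiplexed by CellTiter-Glo.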

Assay [3] has the same target. Kind of assay: TOX21_PR_BLA_Followup_Antagonist_ratio: Tox21 HEK293 Progesterone Receptor (PR) Antagonism Beta-lactamase Follow-Up Assay, Ratio (AID 2283934).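 Note: PR-UAS-bla HEK293T cells stimulated with 1 nM R5020 agonist for 16 hr.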 In short, it runs like this:
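Readout is the blue/green (ch2/ch1) substrate cleavage ratio after 2 hours at room temperature, following 16 hr co-treatment of PR-bla HEK293T cells with compound and 1nM promegestone. Multiplexed CellTiter-Glo viability flags cytotoxicity; DMSO baseline.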

Assay [4] shares this target. Kind of assay: TOX21_PR_LUC_Followup_Agonist: Tox21 HEK293 Progesterone Receptor (PR) Agonism Luciferase Follow-Up Assay (AID 2283937; active = hit-call score of the fitted dose curve at least 0.9, where 1 is the maximum; inactive = score below 0.9). In short, it runs like this: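 Agonism scored as luciferase induction over DMSO, read by ONE-Glo after 30 min at RT. Compounds were incubated 16 h at 37C on HEK293-PR-A-luc cells (3,000/well, pre-plated 5 h) previously grown 5 days in charcoal-stripped serum.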

Assay [5] has the same target. The assay is described as follows: TOX21_PR_LUC_Followup_Antagonist: Tox21 HEK293 Progesterone Receptor (PR) Antagonism Luciferase Follow-Up Assay (AID 2283938).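 Note: curve fitted upward as signal gain over DMSO baseline despite antagonist label.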 In short, it runs like this: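 Cells are grown 5 days in charcoal-stripped-FBS assay medium, plated, left 5 h, then dosed with compound and incubated 16 h. ONE-Glo reagent is added and luminescence read after 30 min.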

Assay [6] is described as follows: TOX21_PR_LUC_Followup_Antagonist_viability: Viability Assessment in the Tox21 HEK293 Progesterone Receptor (PR) Antagonism Luciferase Follow-Up Assay (AID 2283940). In a few lines: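 Viability counter-readout: cellular ATP measured by luciferase luminescence after 16 h compound exposure at 37C of HEK293-PR-A-luc cells, which had been cultured in charcoal-stripped serum and seeded 5 h beforehand.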

Assay [7] in a line: TOX21_PR_LUC_Followup_Agonist_viability: Viability Assessment in the Tox21 HEK293 Progesterone Receptor (PR) Agonism Luciferase Follow-Up Assay (AID 2283941).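 Note: loss of signal means cytotoxicity so actives lower viability.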 In a few lines: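 Cytotoxicity counter-readout in the PR-A luciferase reporter line HEK293, with 16 h compound exposure at 37C after cells were cultured in charcoal-stripped serum. Cellular ATP quantified by CellTiter-Glo luminescence.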

The target of assay [8] is T1, Thyroid hormone receptor alpha (Rattus norvegicus) + Thyroid hormone receptor beta (Rattus norvegicus) (UniProt P18113+P63059). The assay is described as follows: TOX21_TR_LUC_GH3_Antagonist_Followup: Tox21 GH3 Thyroid Hormone Receptor Antagonism Luciferase Follow-Up Assay (AID 2283942). In a few lines:
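Loss of T3-driven (1.0 nM final) reporter activity in GH3 cells was read by ONE-Glo luminescence after 24 h incubation at 37C; 15-point compound series spanned 92 uM to 5nM final, 1,500 cells/well.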

Assay [9] concerns the target T1, Thyroid hormone receptor alpha (Rattus norvegicus) + Thyroid hormone receptor beta (Rattus norvegicus). Kind of assay: TOX21_TR_LUC_GH3_Agonist_Followup: Tox21 GH3 Thyroid Hormone Receptor Agonism Luciferase Follow-Up Assay (AID 2283939). In short, it runs like this: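 Agonist-mode confirmatory run: 15 concentrations (5 nM to 92 uM final) on GH3 rat pituitary cells, 24 h at 37C/5% CO2, T3 as positive control. Luminescence read with ONE-Glo after 30 min.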

Assay [10] is described as follows: TOX21_PR_BLA_Followup_Agonist_viability: Viability Assessment in the Tox21 HEK293 Progesterone Receptor (PR) Agonism Beta-lactamase Follow-Up Assay (AID 2283935).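 Note: signal loss means lower viability so actives are cytotoxic.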 In a few lines:
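Run multiplexed with the beta-lactamase FRET read, this endpoint measures ATP by CellTiter-Glo luminescence (30 min, room temperature). PR-UAS-bla HEK293T cells received compound 6 hr after plating and were then incubated 16 hr at 37C in 2% stripped serum.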

The nature of assay [11]: TOX21_PR_BLA_Followup_Antagonist_viability: Viability Assessment in the Tox21 HEK293 Progesterone Receptor (PR) Antagonism Beta-lactamase Follow-Up Assay (AID 2283936).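 Note: cells exposed to compound with R5020 agonist for 16 h; hits lower the luminescence signal meaning cytotoxicity.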 In a few lines: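 PR-UAS-bla HEK293T cells in medium with 2% charcoal-stripped FBS were treated with compounds plus R5020 for 16 hr at 37C. After the beta-lactamase read, CellTiter-Glo was added to the same wells and luminescence read after 30 min at room temperature.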

Records with an inconclusive call do not appear. Activity calls are given as the source filed them. Rule for the calls, unless noted: active = hit-call score of the fitted dose curve at least 0.9, where 1 is the maximum; inconclusive = response in the unintended direction; inactive = score below 0.9.

PGR (gene 5241), sequence (P06401 whole entry, looked up): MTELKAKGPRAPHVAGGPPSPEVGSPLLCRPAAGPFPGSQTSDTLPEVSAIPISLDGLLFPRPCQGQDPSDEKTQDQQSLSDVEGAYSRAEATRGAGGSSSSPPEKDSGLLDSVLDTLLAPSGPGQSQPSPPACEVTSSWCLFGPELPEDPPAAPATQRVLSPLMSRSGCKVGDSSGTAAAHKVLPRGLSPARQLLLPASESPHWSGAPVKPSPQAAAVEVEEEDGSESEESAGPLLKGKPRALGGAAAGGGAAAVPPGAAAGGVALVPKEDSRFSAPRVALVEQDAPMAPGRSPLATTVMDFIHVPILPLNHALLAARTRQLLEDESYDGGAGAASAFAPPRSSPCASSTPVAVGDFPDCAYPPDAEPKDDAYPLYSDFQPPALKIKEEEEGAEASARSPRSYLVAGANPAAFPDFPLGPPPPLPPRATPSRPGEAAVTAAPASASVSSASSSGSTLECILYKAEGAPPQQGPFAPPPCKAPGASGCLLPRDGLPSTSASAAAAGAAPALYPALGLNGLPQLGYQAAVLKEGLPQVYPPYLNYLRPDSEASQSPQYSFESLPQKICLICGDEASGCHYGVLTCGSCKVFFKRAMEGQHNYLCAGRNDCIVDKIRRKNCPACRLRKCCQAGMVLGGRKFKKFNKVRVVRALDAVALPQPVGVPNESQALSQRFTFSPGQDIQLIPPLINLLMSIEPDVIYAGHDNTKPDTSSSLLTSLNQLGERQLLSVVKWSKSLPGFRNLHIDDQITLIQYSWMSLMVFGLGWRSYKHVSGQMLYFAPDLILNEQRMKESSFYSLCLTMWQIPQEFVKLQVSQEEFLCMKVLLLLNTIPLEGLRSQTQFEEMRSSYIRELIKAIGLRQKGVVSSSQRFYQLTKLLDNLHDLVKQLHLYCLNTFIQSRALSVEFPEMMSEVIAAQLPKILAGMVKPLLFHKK
T1 sequence (P63059 whole entry, looked up): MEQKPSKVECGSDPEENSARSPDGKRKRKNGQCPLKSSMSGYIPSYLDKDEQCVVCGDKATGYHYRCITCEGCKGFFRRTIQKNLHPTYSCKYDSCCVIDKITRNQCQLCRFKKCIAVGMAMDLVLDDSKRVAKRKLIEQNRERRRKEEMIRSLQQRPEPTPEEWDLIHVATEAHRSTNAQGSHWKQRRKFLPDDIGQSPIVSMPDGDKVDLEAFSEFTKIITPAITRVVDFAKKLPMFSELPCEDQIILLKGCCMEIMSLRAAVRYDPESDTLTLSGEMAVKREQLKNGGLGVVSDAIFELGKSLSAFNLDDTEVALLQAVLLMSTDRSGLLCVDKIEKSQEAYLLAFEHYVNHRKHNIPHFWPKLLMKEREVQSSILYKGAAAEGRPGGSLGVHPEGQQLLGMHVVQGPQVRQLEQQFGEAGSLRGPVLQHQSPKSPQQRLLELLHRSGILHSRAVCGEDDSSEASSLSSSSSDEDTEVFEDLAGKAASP
T1 sequence (P18113 whole entry, looked up): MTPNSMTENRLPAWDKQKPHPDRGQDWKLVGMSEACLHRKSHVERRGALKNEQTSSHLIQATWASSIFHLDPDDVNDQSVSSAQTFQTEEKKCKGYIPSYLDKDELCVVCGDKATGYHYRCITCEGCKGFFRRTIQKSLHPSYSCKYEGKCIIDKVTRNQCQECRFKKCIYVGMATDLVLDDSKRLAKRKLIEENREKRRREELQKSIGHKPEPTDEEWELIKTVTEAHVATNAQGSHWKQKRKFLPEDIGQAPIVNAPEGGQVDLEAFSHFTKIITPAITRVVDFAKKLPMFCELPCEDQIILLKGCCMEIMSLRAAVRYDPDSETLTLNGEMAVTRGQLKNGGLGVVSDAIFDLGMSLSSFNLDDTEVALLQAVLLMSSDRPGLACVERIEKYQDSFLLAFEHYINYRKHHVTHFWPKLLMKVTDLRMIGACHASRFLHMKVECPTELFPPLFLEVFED

In the case of `COC(=O)CSc1cc(N=c2sc(=O)n3n2CCCC3)c(F)cc1Cl`, the outcome in [1] was inactive.
On the same count and under the same terms, the same measure for `CCOC(=O)C(C)Oc1ccc(Oc2cnc3cc(Cl)ccc3n2)cc1` (stereo not given): “inactive”.
Regarding `C[C@]12CC[C@@H]3c4ccc(O)cc4C[C@@H](CCCCCCCCCS(=O)CCCC(F)(F)C(F)(F)F)[C@H]3[C@@H]1CC[C@@H]2O` (stereo not given in full), the result in [2], in assay [4], in [6], in assay [7] and in assay [8] was inactive. Moreover, the concentration at half-maximal activity (AC50) in assay [3] is 4.06 µM (active); in [5] it was 5.78 µM (active).
As for `CCNc1nc(N)nc(Cl)n1`, the result in [9] was inactive.
For `c1ccc(Nc2ccccc2)cc1`, in assay [1], the outcome was inactive.
On the same count and under the same terms, to `CCOC(=O)COc1cc(-n2ncc(C(F)(F)F)c(C)c2=O)c(F)cc1Cl` belongs “inactive”; to `N#CSCSc1nc2ccccc2s1`, “inactive”.
Still for that read-out and setting: to `C#CCOC(=O)[C@@H](C)Oc1ccc(Oc2ncc(Cl)cc2F)cc1` belongs “inactive”.
Still for that read-out and setting: to `CSC(=O)c1cccc2nnsc12` belongs “inactive”.
Turning to `CC(C)CCCCCCc1ccc(O)cc1`, the outcome in assay [1], in assay [3], in [10], in [11], in [5] and in [6] was inactive. In addition, the call in [7] was inactive.
Consider `CCCCCCC(C)OC(=O)COc1nc(F)c(Cl)c(N)c1Cl` (stereo not given), for which the result in [1] was inactive.
Take `CCOC(=O)C(C)Oc1ccc(Oc2nc3ccc(Cl)cc3o2)cc1` (stereo not given): in assay [1], the outcome was inactive.
Still for that read-out and setting: the same measure for `CCN(Cc1c(F)cccc1Cl)c1c([N+](=O)[O-])cc(C(F)(F)F)cc1[N+](=O)[O-]`: “inactive”.
For `O=C(c1ccc(O)cc1O)c1ccc(O)cc1O`, the outcome in [2], in assay [11], in [4], in assay [6] and in assay [7] was inactive. The half-maximal activity concentration (AC50) was 58.1 µM (active) in [3] and 68.3 µM (active) in assay [5].
For `C[C@]12C[C@H](O)[C@H]3[C@@H](CCC4=CC(=O)CC[C@@]43C)[C@@H]1CC[C@@H]2C(=O)CO`, the call in [10], in [11], in [5] and in assay [7] was inactive.
For the molecule `N[C@@H](Cc1cc(I)c(Oc2ccc(O)c(I)c2)c(I)c1)C(=O)O`, the outcome in [1] was inactive.
As to `CC(=O)[C@H]1CC[C@H]2[C@@H]3CCC4=CC(=O)CC[C@]4(C)[C@H]3CC[C@]12C`, in assay [1], the AC50 is 9.92 µM (active). Further, the outcome in assay [8] was inactive.
`S=C([S-])NCCNC(=S)[S-].[Mn+2]`: in [1], the result was inactive.

For orientation: AC50 means the concentration giving half of the maximal activity seen.
